Results reported in ChEMBL document CHEMBL4513216, “Probing the Open Global Health Chemical Diversity Library for Multistage-Active Starting Points for Next-Generation Antimalarials” (ACS Infect Dis, 2020).
About 8,600 (12%) of roughly 69,000 compounds showed an effect of 50% or more. The full list was thinned out, with strong results kept by preference.

tested on: Plasmodium berghei; assay: Screen against P. berghei liver stage (PbLuc), transformed with Luciferase, at 10uM; type: functional, HepG2; conditions: tested at 10 uM

Question: For O=C(NS(=O)(=O)c1cccnc1)C1CC(c2ccccc2)=NO1 (centres undefined), which INHIBITION is on record?
Answer: Its INHIBITION is 28.7%.

Question: Which INHIBITION does the source give for NC(=O)C1CCN(C(=O)NC2CCc3cc(F)ccc32)CC1 (centres undefined) here?
Answer: Its INHIBITION is 17%.

Question: Which INHIBITION does the source give for O=C([C@H]1CCCO1)N1CCC2(CC1)Cc1ccccc1CNC2=O here?
Answer: The INHIBITION was 7.7%.

Question: How did the INHIBITION turn out when Cc1ccc(C(=O)NCc2cccnc2N(C)C)o1 was run?
Answer: The INHIBITION was 12.35%.

Question: For O=C(NCCNc1ncccn1)c1scnc1Cl, which INHIBITION is on record?
Answer: Its INHIBITION is 11.9%.

Question: How did the INHIBITION turn out when Cc1csc2ncc(-c3ccnc(N4CCC[C@H](C(N)=O)C4)n3)c(=O)n12 was run?
Answer: The INHIBITION was 64.9%.

Question: How did the INHIBITION turn out when C1Cc2nc(CCNc3nc(C4CC4)nc4c3CCNCC4)sc2C1 was run?
Answer: Its INHIBITION is 64.8%.

Question: Which INHIBITION does the source give for Cc1nc(C)n(CC2CCCN(c3ncnc4ccsc34)C2)n1 (centres undefined) here?
Answer: Its INHIBITION is 83.1%.

Question: With Cc1ccn(-c2ccc(NCc3cccnc3N3CCCCC3)nn2)n1 as the molecule, how does the INHIBITION read?
Answer: The INHIBITION was 34.4%.

Question: Cc1cc(CNc2cccc(Cl)c2C)no1 was tested. Which INHIBITION did it give?
Answer: The INHIBITION was 16.165%.

Question: Which INHIBITION does the source give for CCc1nc2ccccc2n1C(CC)C(=O)N(C)CCc1noc(C)n1 (centres undefined) here?
Answer: Its INHIBITION is -4.12%.

Question: With CN(C)CCOCC1CN(Cc2ccsc2)Cc2ccnn2C1 (centres undefined) as the molecule, how does the INHIBITION read?
Answer: The INHIBITION was 11.4%.

Question: For Cc1nccn1CCC1CCCCN1Cc1ccc2c(c1)OCCO2 (centres undefined), which INHIBITION is on record?
Answer: The INHIBITION was 51.3%.

Question: How did the INHIBITION turn out when Cc1nc(C(=O)N2CCCC2c2c(C)nn(C)c2C)cs1 (centres undefined) was run?
Answer: Its INHIBITION is 13.3%.

Question: For CN1CCC2(CC1)CN(CC1CC1)CC21CCNC1=O (centres undefined), which INHIBITION is on record?
Answer: The INHIBITION was 22.3%.

Question: Which INHIBITION does the source give for c1cnc2ccc(C[C@@H]3CC[C@H](CN4CCCOCC4)O3)cc2c1 here?
Answer: Its INHIBITION is 23.5%.

Question: With Cc1n[nH]c(C)c1C1CCCN1C(=O)Cc1cccc(F)c1 (centres undefined) as the molecule, how does the INHIBITION read?
Answer: The INHIBITION was 40.2%.

Question: With CCc1ocnc1C(=O)N1CCCC(n2nc(C)nc2C)C1 (centres undefined) as the molecule, how does the INHIBITION read?
Answer: The INHIBITION was 11.715%.

Question: How did the INHIBITION turn out when CCn1cc2c(n1)CN(Cc1sccc1C)CC2COCC1CC1 (centres undefined) was run?
Answer: The INHIBITION was 52%.

Question: Which INHIBITION does the source give for Brc1ccc(NCc2ccc(Cn3ccnc3)cc2)nc1 here?
Answer: The INHIBITION was -51.4%.

Question: Which INHIBITION does the source give for N#CCCn1cnc2c(F)cc(Br)cc2c1=O here?
Answer: Its INHIBITION is 53.9%.

Question: Which INHIBITION does the source give for COCCN1C(=O)CCC12CCC(NCc1cccnc1OC)CC2 (centres undefined) here?
Answer: The INHIBITION was 34.6%.

Question: Which INHIBITION does the source give for Cc1cccc(C2(CNC(=O)C(C)S(C)(=O)=O)CCCC2)c1 (centres undefined) here?
Answer: Its INHIBITION is 2.39%.

Question: O=C(c1cccc(-c2ccc(F)cc2)c1)N1CCC2(CC1)[C@H](O)C[C@@H]2O was tested. Which INHIBITION did it give?
Answer: Its INHIBITION is -8.47%.

Question: CCOCC1CN(C(=O)c2cnccn2)Cc2cnn(CC3CC3)c21 (centres undefined) was tested. Which INHIBITION did it give?
Answer: Its INHIBITION is 6.6%.

Question: How did the INHIBITION turn out when c1coc(CN2CCn3c(COCC4CC4)nnc3C2)c1 was run?
Answer: Its INHIBITION is 18.5%.

Question: How did the INHIBITION turn out when COc1ccc(Cl)cc1S(=O)(=O)N(C)CC(=O)Nc1ccon1 was run?
Answer: Its INHIBITION is -44.8%.

Question: How did the INHIBITION turn out when CCCc1noc(CN2CCC(N(C)Cc3nnc(C4CC4)o3)C2)n1 (centres undefined) was run?
Answer: The INHIBITION was -16%.

Question: Cc1nc(N2CCCC2)nc2c1CCN(Cc1nccn1C)CC2 was tested. Which INHIBITION did it give?
Answer: The INHIBITION was 46.6%.
